Sfp PPTase inh: qHTS Assay for Inhibitors of Bacillus subtilis Sfp phosphopantetheinyl transferase (PPTase). 4'-phosphopantetheinyl transferase ffp (Bacillus subtilis), Q9F4F7. Biochemical Sfp PPTase activity, qHTS. Potency, µM, usual class: inhibitors. actives 3.5% (n = 310,000);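 also: the enzyme is Sfp with the accession as filed and its product quenches rhodamine fluorescence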
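After 15 min at room temperature with compound, 15 nM Sfp received 5 uM rhodamine-CoA plus 12.5 uM BHQ-2-ybbR (50 mM Hepes pH 7.6, 10 mM MgCl2). Rate came from the fluorescence difference over 30 min, ex 525/em 598 nm.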
L3MBTL1 block: qHTS Assay for the Inhibitors of L3MBTL1; Lethal(3)malignant brain tumor-like protein 1 (Homo sapiens), Q9Y468; AlphaScreen L3MBTL1–H3K9me1 peptide binding; Potency, µM (titrated, usually from 57.1 µM), most hits filed as inhibitors; actives 0.66% (n = 230,000); AID 485360, 2010; also: nearly all actives have a fitted effect of over 60% in size
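First, the protein-peptide complex forms for 30 min at room temperature (L3MBTL1 50 nM, biotinylated H3K9me1 peptide 75 nM). Next, compounds are pin-transferred and incubated 30 min. Finally, AlphaScreen beads are added and read after 30 min.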
HP1b chromo inh: HTS for Inhibitors of HP1-beta Chromodomain Interactions with Methylated Histone Tails; AID 540317, 2011; Potency, µM (top dose mostly 114 µM), hits mostly inhibitors; actives 0.56% (n = 390,000); AlphaScreen HP1-beta / biotin-H3K9me3 peptide binding; Chromobox protein homolog 1 (Homo sapiens), P83916; also: nearly all actives have a fitted effect of over 70% in size
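Compound inhibition of the preformed complex between 50 nM HP1-beta and 50 nM biotinylated H3K9me3 peptide was read by AlphaScreen. Buffer was PBS pH 7.4 with 0.01% Tween-20. Incubations ran 30 min at room temperature, with 10 ug/mL donor/acceptor beads.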
BAZ2B inh: qHTS Assay for Inhibitors of BAZ2B. AlphaScreen BAZ2B-H3K14Ac peptide displacement. Potency, µM (series often up to 114 µM), usual class: inhibitors. actives 4.4% (n = 360,000); also: nearly all actives have a fitted effect of over 60% in size
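AlphaScreen displacement of biotin-H3(5-23)K14Ac peptide (50 nM final) from BAZ2B (50 nM final) in PBS pH 7.4, 0.01% Tween-20; complex preformed 30 min RT, then compounds (top 110 uM) 30 min RT, beads 20 min dark.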
G9a block: qHTS Assay for Inhibitors of Histone Lysine Methyltransferase G9a. Histone-lysine N-methyltransferase EHMT2 (Homo sapiens), Q96KQ7. G9a H3K9 monomethylation, AlphaScreen, 2 h. Potency, µM (top dose mostly 102 µM), hits mostly inhibitors. actives 8.8% (n = 350,000). AID 504332, 2011; also: nearly all actives have a fitted effect of over 75% in size
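Readings reflect AlphaScreen signal from monomethyl-H3K9 antibody detection. HMT at 20 nM; substrate b-H3K9 500 nM; cofactor SAM 20 uM; 2 h RT reaction; compounds tested as titrations in qHTS with 15 min preincubation.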
JMJD2A Tudor: qHTS Assay for Inhibitors of JMJD2A-Tudor Domain; Lysine-specific demethylase 4A (Homo sapiens), O75164; AlphaScreen JMJD2A-Tudor / H3K4me3 peptide binding; Potency, µM (titrated, usually from 114 µM), usual class: inhibitors; actives 4.4% (n = 390,000); also: nearly all actives have a fitted effect of over 50% in size
Large screens that a line does not name were inactive. This is a sample that favours compounds with a hit; in the whole collection about 12% have one here. Calls follow the shape of the dose curve; as a rule, active = well fitted curve in the direction sought with a large enough effect; inconclusive = small, poorly fitted or top-dose-only effect, or another doubt; inactive = no such curve, though single readings can be large; an effect the other way counts as inactive or inconclusive.

Cc1cc(=O)n2[nH]c(=O)c(N=Nc3ccccc3)c2[nH]1	BAZ2B inh inconclusive, JMJD2A Tudor inconclusive
Cc1ccc(S(=O)(=O)NCc2ccco2)cc1C(N)=O	JMJD2A Tudor 25µM
CC(C)CN(C(=O)CN1CCN(c2ccc(O)cc2)CC1)c1c(N)n(CC(C)C)c(=O)[nH]c1=O	Sfp PPTase inh 25µM, HP1b chromo inh 50µM, G9a block inconclusive, JMJD2A Tudor inconclusive
COc1cc(C(C)=O)ccc1OCC(O)CN(CCO)Cc1ccccc1 (centres undefined)	none (no result: BAZ2B inh)
Cc1ccc(CNC(=O)c2nc(-c3ccc(Cl)cc3)n3c2CCCCC3)cc1	HP1b chromo inh inconclusive, BAZ2B inh 10µM, G9a block 8.91µM, JMJD2A Tudor 22.4µM (no result: Sfp PPTase inh, L3MBTL1 block)
CCc1ccc2c(c1)C1(NN=C(c3ccc(C)cc3)S1)C(=O)N2 (centres undefined)	L3MBTL1 block inconclusive, HP1b chromo inh 17.8µM, BAZ2B inh 7.94µM, G9a block 28.2µM, JMJD2A Tudor 50.1µM
C=C1c2cccc(OC)c2O[C@H](C(=O)OCC)[C@@H]1CCC(C)C	G9a block 32µM (no result: L3MBTL1 block, HP1b chromo inh, BAZ2B inh, JMJD2A Tudor)
Cc1ccc(CNC(C)(C)CO)cc1	G9a block inconclusive
Cc1ccc(NC(=O)Cn2ncc(Cl)c(Cl)c2=O)cc1S(=O)(=O)N1CCCCC1	L3MBTL1 block inconclusive, G9a block inconclusive (no result: Sfp PPTase inh)
Cc1cccc(-n2c(C)c(-c3ccccc3)[nH]c2=S)c1	Sfp PPTase inh 3.5µM, HP1b chromo inh inconclusive, BAZ2B inh inconclusive, JMJD2A Tudor 35µM (no result: G9a block)
COc1ccc(-c2onc(C)c2C)cc1S(=O)(=O)N1c2ccccc2CC1C (centres undefined)	none (no result: Sfp PPTase inh, L3MBTL1 block)
Cc1ccccc1OCCNCC(C)O (centres undefined)	HP1b chromo inh inconclusive, BAZ2B inh 56µM, G9a block 14µM, JMJD2A Tudor 2.8µM
C=CCc1cc(Cl)ccc1OCCn1ccnc1	HP1b chromo inh inconclusive, BAZ2B inh 50µM, G9a block 7.1µM, JMJD2A Tudor 20µM
CC1=C(c2ccc(C)cc2)S(=O)(=O)N(Cc2ccc(C(=O)Nc3ccc(C)c(F)c3)cc2)C1=O	HP1b chromo inh inconclusive (no result: Sfp PPTase inh, L3MBTL1 block)
Fc1cccc(CSc2nc(NCCc3ccccc3)c3ccccc3n2)c1	none (no result: Sfp PPTase inh, L3MBTL1 block)
Cc1ccc(-c2cc(=O)c3cc(F)ccc3[nH]2)cc1	none
COc1cccc(C2/C(=C(/O)c3ccc4c(c3)CC(C)O4)C(=O)C(=O)N2CCCn2ccnc2)c1 (centres undefined)	G9a block 50µM (no result: L3MBTL1 block)
Fc1ccc(NC(=S)Nc2cccc3cnccc23)cc1	Sfp PPTase inh 2.8µM, G9a block 35µM
Clc1ccc2nc(-c3ccncc3)cc(-c3ccccc3)c2c1	none
CCOc1nc(NCc2ccco2)nc(Nc2ccc(OC)cc2)n1	BAZ2B inh 50µM, G9a block inconclusive (no result: L3MBTL1 block)
CCOC(=O)c1c(S(=O)(=O)N2CCCC(C(=O)Nc3cc(C)ccc3OC)C2)c(C)n(C)c1C (centres undefined)	none (no result: Sfp PPTase inh, L3MBTL1 block)
COc1cccc(CNC(=O)c2cc(S(=O)(=O)N3CCCCC3)cn2C)c1	none (no result: Sfp PPTase inh, L3MBTL1 block)
CC[C@H](C)[C@H](NC(=O)[C@H](CCC(=O)O)NC(=O)[C@@H](N)CO)C(=O)N[C@@H](CCC(N)=O)C(=O)N[C@@H](CC(C)C)C(=O)N[C@@H](CCSC)C(=O)N[C@@H](Cc1cnc[nH]1)C(=O)N[C@@H](CC(N)=O)C(=O)N[C@@H](CC(C)C)C(=O)NCC(=O)N[C@@H](CCCCN)C(=O)N[C@@H](Cc1cnc[nH]1)C(=O)N[C@@H](CC(C)C)C(=O)N[C@@H](CC(N)=O)C(=O)N[C@@H](CO)C(=O)N[C@@H](CCSC)C(=O)N[C@@H](CCC(=O)O)C(=O)N[C@@H](CCCNC(=N)N)C(=O)N[C@H](C(=O)N[C@@H](CCC(=O)O)C(=O)N[C@@H](Cc1c[nH]c2ccccc12)C(=O)N[C@@H](CC(C)C)C(=O)N[C@@H](CCCNC(=N)N)C(=O)N[C@@H](CCCCN)C(=O)N[C@@H](CCCCN)C(=O)N[C@@H](CC(C)C)C(=O)N[C@@H](CCC(N)=O)C(=O)N[C@@H](CC(=O)O)C(=O)N[C@H](C(=O)N[C@@H](Cc1cnc[nH]1)C(=O)N[C@@H](CC(N)=O)C(=O)N[C@@H](Cc1ccccc1)C(=O)O)C(C)C)C(C)C	none (no result: L3MBTL1 block, HP1b chromo inh, BAZ2B inh, G9a block, JMJD2A Tudor)
CC(C)(C)NC(=O)C(c1ccco1)N(C(=O)c1csnn1)c1ccccc1 (centres undefined)	none (no result: L3MBTL1 block)

Screening results (PubChem)
